Compounds with a hit are over-represented: about 20% of the library has one in this group of screens.
Pf growth 48h: P. falciparum growth inhibition at 48 hours (one generation) | 310,000 compounds, 5.9% hits | AID 504832 | Potency, µM (doses to about 28.7 µM), for inactives: at the top dose activity change, negative = inhibition, actives largely listed as inhibitors | P. falciparum luciferase growth in erythrocytes, 48 h; also: potency is read from the fitted curve at half-maximal effect; % is scaled to controls: 0 for no effect and ±100 for the full control effect
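Cell-based growth assay: transgenic P. falciparum expressing firefly luciferase, cultured in red cells within RPMI 1640 containing 0.5% w/v Albumax, 24 mM bicarbonate and gentamycin. A drop in luciferase activity indicates inhibition.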
CHX counter: counter-screen for Shiga toxin inhibitors: cycloheximide protein synthesis inhibition; cell reporter, cycloheximide protein synthesis inhibition counterscreen; max response, %; 300,000 compounds, 12% hits; AID 2314; in the data active = max response mostly above about 13%, no sharp cut-off; inactive = mostly below about 14%; also: read at 38.3 µM for the half of the compounds with a filed dose; 0% is about no effect
Shiga toxin inh: Shiga toxin inhibition; AID 2315; 290,000 compounds, 9.2% hits; Vero cells, Shiga toxin protein synthesis inhibition reporter; inhibition, % at 38.7 µM; in the data active = inhibition mostly above about 28%, no sharp cut-off; inactive = mostly below about 43%; also: 0% is about no effect
HCMV inh: inhibitors of human cytomegalovirus; 410,000 compounds, 4.5% hits; activity change, negative = inhibition, % at 57.5 µM; HFF cells, HCMV-luciferase reporter, 72 h; hits give low values; in the data active = activity change below about -60%; inconclusive = no clear call, values can overlap the other calls; inactive = above about -39%; also: % is scaled to controls: 0 for no effect and ±100 for the full control effect
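Screen run at 2 compound doses on HFFs infected with reporter HCMV, MOI 1 PFU/cell. Luciferase activity from cell lysates at 72 h post infection gave inhibition relative to buffer-only and Salinomycin wells.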
Pf growth 96h: P. falciparum growth inhibition at 96 hours. P. falciparum luciferase reporter growth, 96 h. Potency, µM (series often up to 28.7 µM), without a hit: top-dose activity change, negative = inhibition, hits mostly inhibitors. 320,000 compounds, 6.9% hits; also: potency is read from the fitted curve at half-maximal effect; % is scaled to controls: 0 for no effect and ±100 for the full control effect
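Two parasite generations (96 h, 37 C, 5% CO2) of compound exposure in infected erythrocytes (0.05% parasitemia, 2% hematocrit). Luciferase-reporter P. falciparum; decreased luminescence indicates inhibited growth, aimed at apicoplast-acting delayed death.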
The depositor's hits bear a star; [ ] = remark or other dose. Unless noted, calls follow the shape of the dose curve; as a rule, active = well fitted inhibition curve with a large enough effect; inconclusive = small, poorly fitted or top-dose-only effect, or another doubt; inactive = no such curve, though single readings can be large or run the other way.

Cc1cc(NC(=O)c2cc(-c3cccnc3)nc3c(C)c(C)ccc23)no1 was read as Pf growth 48h 2.94µM*, CHX counter -2.5, Shiga toxin inh -4.2, HCMV inh -64.0* and Pf growth 96h 13.4%.
Screening O=C(NCCc1ccccc1Cl)c1sc2ncccc2c1-n1cccc1 returned HCMV inh -24.8.
`CCC(c1nnc(SCc2nc3ccccc3s2)n1Cc1ccccc1)N(C)C` (centres undefined) gave CHX counter 31.5*, Shiga toxin inh 56.2* and HCMV inh 102.6.
For COc1ccc(-c2nsc(NC(=O)C(C)Oc3ccc(Cl)c(C)c3)n2)cc1 (centres undefined) the results were HCMV inh -64.7*.
`O=c1c2cc3c(cc2nc2sc(Nc4cccc([N+](=O)[O-])c4)nn12)OCO3` gave HCMV inh 0.0.
`CCCNC(=O)CN1CCC(c2nc3ccccc3[nH]2)CC1` gave Pf growth 48h -9.4%, CHX counter -1.4, Shiga toxin inh -4.5, HCMV inh 0.0 and Pf growth 96h -1.0%.
`Cc1cccc(NC(=O)c2ccc3c(c2)OCCO3)c1` gave Pf growth 48h 58.1%, CHX counter 31.5, Shiga toxin inh 41.1*, HCMV inh 17.8 and Pf growth 96h inconclusive.
Screening Cc1ccc(OCC(=O)Nc2ccc(F)cc2)c([N+](=O)[O-])n1 returned Pf growth 48h 347.8%, CHX counter 56.4*, Shiga toxin inh active, HCMV inh 38.5 and Pf growth 96h 314.5%.
For CN1CCN(C=NC2=NN(c3cccc(C(F)(F)F)c3)CC2)CC1 the results were Pf growth 48h 57.3%, CHX counter 20.7*, Shiga toxin inh 19.9, HCMV inh inconclusive and Pf growth 96h 0.0%.
`Cc1ccc(C)c(NC(=O)N2CCN(C)c3ncccc32)c1` gave HCMV inh -12.4.
For CC[C@]12c3[nH]c4ccc(Cl)cc4c3CCN1C(=O)[C@@H](CC(=O)NCc1ccco1)C[C@@H]2C(=O)N1CCN(C(=O)c2ccco2)CC1 the results were HCMV inh 15.3.
`Clc1ccc(Nc2nc(-c3ccccc3)c3ccccc3n2)c(Cl)c1` gave HCMV inh -2.8.
N#Cc1c2c(c(NCc3ccco3)n3c1nc1ccccc13)CCC2 was read as Pf growth 48h 1.04µM*, CHX counter -4.2, Shiga toxin inh 27.9, HCMV inh 42.7 and Pf growth 96h 0.738µM*.
`CN(C)S(=O)(=O)c1cccc(NC(=O)C2CCCN(C(=O)c3ccc(Cl)cc3)C2)c1` (centres undefined) gave HCMV inh -27.8.
`O=S(=O)(CCc1nc2ccccc2o1)c1ccc(Cl)c(Cl)c1` gave Pf growth 48h 21.8%, CHX counter -3.1, Shiga toxin inh -1.9, HCMV inh 12.3 and Pf growth 96h 30.9%.
For CC(=O)Nc1cccc(-c2ccnc3c2CC(C)(C(=O)NCc2ccc(N(C)C)cc2)O3)c1 (centres undefined) the results were HCMV inh 1.4.
Screening O=C(NCc1cccs1)c1ccc2sc(COCCO)nc2c1 returned HCMV inh 64.9.
`Cc1ccsc1-c1nc(CSCC(=O)N2CCN(c3ccccc3)CC2)c(C)o1` gave CHX counter 7.7, Shiga toxin inh 49.2, HCMV inh 6.3 and Pf growth 96h inconclusive.
For COC(=O)CCC(=O)OC1(C)C(=O)C=C2C=C(C3CC3)N(CCCOC(C)C)C=C2C1=O (centres undefined) the results were Pf growth 48h 10.4µM*, CHX counter -3.5, Shiga toxin inh -1.8 and Pf growth 96h 1.85µM*.
`CC(C)=CCC/C(C)=C/CNC(=O)C[C@H]1C[C@H](C(=O)N2CCOCC2)[C@@]2(C)c3[nH]c4ccc(Cl)cc4c3CCN2C1=O` gave HCMV inh -86.0*.
Screening CC(=O)c1sc(Nc2nc3ccc(F)cc3s2)nc1C returned Pf growth 48h -9.0%, CHX counter 52.0*, Shiga toxin inh 96.7*, HCMV inh 24.2 and Pf growth 96h inconclusive.
Screening COc1ccc(C[C@H]2CN3C(=NC[C@@H]3C)N2CCNC(=O)CCC2CCCCC2)cc1 returned Pf growth 48h inconclusive, CHX counter -1.4, Shiga toxin inh -4.4, HCMV inh -6.5 and Pf growth 96h inconclusive.
`COc1cc(OC)c(C(=O)/C=C/c2ccccc2)c(O)c1O` gave Pf growth 48h inconclusive, CHX counter 4.7, Shiga toxin inh 4.0, HCMV inh 7.1 and Pf growth 96h 11.7µM*.
CC1CC(C)CN(C(=O)c2ccc3ccccc3c2)C1 (centres undefined) was read as Pf growth 48h 0.828µM*, HCMV inh -27.4 and Pf growth 96h inconclusive.
CC(=O)c1csc(COc2ccccc2)n1 was read as Pf growth 48h 65.8%, CHX counter 16.6*, Shiga toxin inh 35.2, HCMV inh 35.1 and Pf growth 96h 85.8%.
Screening Clc1cccc(-c2nc(-c3ccccn3)no2)c1 returned Pf growth 48h -79.3%, CHX counter 16.2, Shiga toxin inh 15.8, HCMV inh -8.0 and Pf growth 96h 7.38µM*.
`O=C(NCC1CCCO1)C(=O)N/N=C/c1ccccc1C(=O)O` (centres undefined) gave Pf growth 48h 17.7%, CHX counter -2.2, Shiga toxin inh 4.9, HCMV inh -12.8 and Pf growth 96h 10.4µM*.
Cc1nnsc1C(=O)N/N=C/c1ccc2ccccc2c1O was read as Pf growth 48h 2.62µM*, CHX counter 0.3, Shiga toxin inh 20.1, HCMV inh -99.6* and Pf growth 96h 3.29µM*.
For OC1CC2CCC(C1)N2CCCN1c2ccccc2Sc2ccc(Cl)cc21 (centres undefined) the results were HCMV inh -64.9*.
O=C1CCC(=O)N1OCCCOc1ccccc1 was read as CHX counter -0.9, Shiga toxin inh -4.5, HCMV inh inconclusive and Pf growth 96h -21.0%.
